Data on four compounds can be found in PubChem BioAssay AID651871 (Sanford-Burnham Center for Chemical Genomics, 2012).

Values joined by “and” are separate entries in the source; they are usually repeats but may differ in a detail not shown here. Equal entries are not always repeated.

This assay has as its system H9c2. Nature of the assay: cardiomyocyte survival under oxidative or metabolic stress – cell-based, panel, H9c2 and HL-1, ATP luminescence, set 2, SAR follow-up (AID 651871).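 Also: cells exposed to stressor for 2 h before ATP readout; reference of the scale not given here.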 The settings on record: H9c2/HL-1 cardiomyocytes, H2O2 oxidative stress.
Setting [1] is: with H2O2, run 2, at 79 µM (top of the series).

Take `CCOC(=O)c1cccc(NC(=O)CNC(=O)c2cc(-c3cc(OC)c(OC)c(OC)c3)nc3ccccc23)c1`: the activity (protection/inhibition) under setting [1] turned out to be 114%.

In the case of `COc1ccc2nc(-c3cc(OC)c(OC)c(OC)c3)cc(C(=O)NCC(=O)Nc3ccc(C(C)=O)cc3)c2c1`, the activity (protection/inhibition) under setting [1] was 122% and 100%.

In the case of `COc1cc(-c2cc(C(=O)Nc3cccc(C(=O)NCc4ccccc4)c3)c3ccccc3n2)cc(OC)c1OC`, the activity (protection/inhibition) under setting [1] was found to be 119%.

With `COc1ccc2c(c1OC)C(=O)N1c3ccccc3C(=O)N(Cc3cccc(Cl)c3Cl)C21` (stereo not given), the activity (protection/inhibition) was 48.1% (with H2O2, run 2, at 39.5 µM (top of the series)); 101% and 61% under setting [1].
